PI5P4K alpha inh = PI5P4K alpha (human) kinase inhibition; max response, %; P48426; PI5P4Kalpha enzyme, ADP-Glo luminescence, 60 min; active compounds read low; 330,000 tested, 1.2% active; active = max response of -50% or lower; inconclusive = between -30% and -50%; inactive = -30% or higher; note: value at the top dose of about 77 µM
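Human PI5P4Kalpha with substrate in 0.038 M HEPES pH 7.4, 0.28 mM EGTA, 0.1% CHAPS, 5% DMSO; reaction started with 5 microM ATP (final), 60 min at room temperature. ADP formed read by ADP-Glo luminescence.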
Tb PFK inh = blocks T. brucei phosphofructokinase; T. brucei PFK, ADP-Glo luminescence; Potency, µM (doses to about 57.5 µM), actives largely listed as inhibitors; 330,000 tested, 0.17% active; note: nearly all actives have a fitted effect of over 60% in size
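1.25 nM PFK with 0.5 mM F6P and 0.1 mM ATP in 0.1 M TEA pH 8.0, 5 mM MgCl2, incubated 45 min at room temperature; ADP measured by ADP-Glo luminescence; compounds titrated up to 57 uM.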
PI4K2A inh = PI4K2A (human) kinase inhibition | Q9BTU6 | purified PI4K2A, ADP-Glo luminescence, 1 h; active compounds read low | activity change, negative = inhibition, % at 76.9 µM | 420,000 tested, 0.13% active | AID 1346378; in the data active = activity change below about -50%; inconclusive = mostly about -30% to -49%
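Compounds are screened against recombinant PI4K2A using PI as substrate and ATP, the latter dispensed at 300 microM. Reactions run one hour at ambient temperature before ADP-Glo detection; full inhibition defined by wells lacking enzyme.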
Pin1 inhibitor = blocks the human prolyl isomerase Pin1 | Q13526 | Pin1 FP peptide displacement, HiFluor488, 10 min | Potency, µM (top dose mostly 115 µM), actives largely listed as inhibitors | 390,000 tested, 0.009% active | AID 504891; active = well fitted inhibition curve with a large enough effect in the polarisation, with a control signal flat, not every such curve was filed as active; inconclusive = small, poorly fitted or top-dose-only effect, or effect the other way, or a change in a side signal; inactive = no such curve, though single readings can be large or run the other way; the % refers to the polarisation
Target sequence (Q13526 whole entry, looked up): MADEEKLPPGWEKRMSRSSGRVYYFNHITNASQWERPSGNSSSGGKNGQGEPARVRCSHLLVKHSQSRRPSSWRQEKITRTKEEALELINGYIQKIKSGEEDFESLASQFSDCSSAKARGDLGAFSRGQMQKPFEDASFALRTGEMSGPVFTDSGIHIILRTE
PGK inhibitor = inhibitors of T. brucei phosphoglycerate kinase | P07378 | PGK/GAPDH coupled, Kinase-Glo luminescence, 60 min | Potency, µM (series often up to 57.5 µM), most hits filed as inhibitors | 380,000 tested, 0.043% active; note: nearly all actives have a fitted effect of over 60% in size
Target sequence (P07378 whole entry, looked up): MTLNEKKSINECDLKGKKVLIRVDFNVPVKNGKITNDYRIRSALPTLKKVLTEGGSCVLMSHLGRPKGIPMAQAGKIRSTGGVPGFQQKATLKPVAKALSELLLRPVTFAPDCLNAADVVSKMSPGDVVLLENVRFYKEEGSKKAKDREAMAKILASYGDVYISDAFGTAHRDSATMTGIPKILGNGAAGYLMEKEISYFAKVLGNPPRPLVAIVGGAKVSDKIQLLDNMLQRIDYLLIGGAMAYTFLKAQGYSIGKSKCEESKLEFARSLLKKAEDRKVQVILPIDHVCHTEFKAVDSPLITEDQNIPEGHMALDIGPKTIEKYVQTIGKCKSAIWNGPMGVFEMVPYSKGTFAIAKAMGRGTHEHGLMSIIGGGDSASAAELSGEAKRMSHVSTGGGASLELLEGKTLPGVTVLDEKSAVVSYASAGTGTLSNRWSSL
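Recombinant glycosomal PGK reaction used 1,3-bisphosphoglycerate generated in-well by GAPDH (100nM final) in 100mM TEA pH 7.6, 5mM MgCl2, 0.01% Tween-20. After 60 minutes at room temperature, ATP was read by Kinase-Glo Plus luminescence end-point.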
ADP-Glo counter = interferes with ADP-Glo detection without enzyme present | shares compounds with PI5P4K alpha inh | ADP-Glo detection counter-screen, luciferase luminescence, no enzyme | Potency, µM (doses to about 76.9 µM), hits mostly inhibitors | 1,100 tested, under 10 active
Hits are given with their value; – = inactive; ? = inconclusive; · = no result shown; ! = not confirmed by another sample. Many of the other results were omitted from the sample, so hits are more common in it than they were. Unless noted, calls come from the whole dose curve; as a rule, active = well fitted curve in the direction sought with a large enough effect; inconclusive = small, poorly fitted or top-dose-only effect, or another doubt; inactive = no such curve, though single readings can be large; an effect the other way counts as inactive or inconclusive.

SMILES	PI5P4K alpha inh	Tb PFK inh	PI4K2A inh	Pin1 inhibitor	PGK inhibitor	ADP-Glo counter
c1ccc(Cn2ccc3ccc(-c4ccc5ccn(Cc6ccc(-c7ccccc7)cc6)c5c4)cc32)cc1	·	·	–	·	·	·
CC(=O)Nc1cccc(-c2ccnc3c2CC(C(=O)NCc2ccco2)O3)c1 (stereo not given)	-50	·	–	·	·	–
Cc1cc(-c2ccccc2)[nH]c(=O)c1C#N	–	–	–	–	–	·
O=C1CCc2cc(S(=O)(=O)Nc3ccccc3-c3ccccc3)ccc2N1	·	·	·	–	·	·
COc1ccc(CCNC(=O)c2cc(-c3ccco3)nc3ccccc23)cc1	-60.6	·	–	–	–	–
CCOCCOC(=O)/C=C/c1ccc(OC)cc1	·	·	–	·	·	·
O=C1N=c2ccccc2=C1c1sc(Nc2cccc(O)c2)nc1O	?	–	–	?	–	·
COCCNc1nc(NCCOc2ccccc2)c2sc(-c3ccccc3)cc2n1	·	·	–	·	·	–
COC(=O)[C@@H]1C[C@@]2(c3ccccc3)c3ccccc3N(S(=O)(=O)c3ccccc3)[C@H]2N1C(=O)CNC/C=C(\C)CCC=C(C)C	·	·	–	·	·	·
CCC(=O)Oc1ccc(C(=O)Nc2cccc(C(=O)c3ccccc3)c2)cc1	-67.3	–	–	–	–	–
O=C(O)/C=C/c1cc(F)c(S(=O)(=O)N2CCN(S(=O)(=O)c3ccc4c(c3)OCCO4)CC2)cc1F	·	·	·	–	·	·
O=C(NCCCc1ccccc1)OC1CC2CC1[C@H]1CCCCN1[C@H]2Cc1ccccc1 (stereo not given in full)	·	·	–	·	·	·
CC1CCC(C(C)C)C(OC(=O)COC(=O)c2ccc(N)cc2)C1 (stereo not given)	–	–	–	?	–	·
Cc1ccc(NS(=O)(=O)c2ccc3c(c2)CCN(C(=O)C(F)(F)F)C3)cc1C	·	·	·	–	·	·
CNC(=O)COC(=O)c1cc(-c2ccco2)nc2ccccc12	-87.0	–	–	?	?	–
Cc1ccccc1NC(=O)CSc1nc2[nH]c(=O)cc(O)c2s1	-62.0	–	–	–	–	–
C[C@H]1CCCN1c1ccc2c(c1)OCCCN(C1CC1)S2(=O)=O	·	·	–	·	·	·
CCCNC(=O)N(C)C[C@@H]1Oc2ncc(-c3ccncc3)cc2C(=O)N([C@H](C)CO)C[C@@H]1C	-56.4	·	–	·	–	–
O=C(c1ccccc1)c1ccc2nc(-c3ccco3)c(-c3ccco3)nc2c1	-99.6	?	?	·	–	–
Nc1nc(NCc2ccccc2)nc(Nc2cccc(F)c2)c1[N+](=O)[O-]	·	–	–	–	–	·
N#Cc1cc(N2CCCCC2)c([N+](=O)[O-])cc1C#N	–	–	–	–	–	·
CSc1ncccc1C(=O)Nc1ccc(OC(F)(F)F)cc1	-58.3	–	–	–	–	–
O=C(CSc1nc2[nH]c(=O)cc(O)c2s1)Nc1ccc(Br)cc1	-52.1	–	–	–	–	–
CC(C)C(=O)Nc1ccccc1N1CCN(S(C)(=O)=O)CC1	–	–	–	–	–	–
COc1ccc(C(C#N)c2ccc(=O)[nH]n2)cc1 (stereo not given)	–	–	-62	–	–	·
SMILES	PI5P4K alpha inh	Tb PFK inh	PI4K2A inh	Pin1 inhibitor	PGK inhibitor	ADP-Glo counter
CCCCNC(=S)NCCCc1cnc[nH]1	·	·	·	–	·	·
COCCc1ccc(OCC2CO2)cc1 (stereo not given)	·	·	–	·	·	·
COC(=O)CCCCC(CCSS/C(CCO)=C(\C)N(C=O)Cc1cnc(C)nc1N)SC(C)=O (stereo not given)	·	·	–	·	·	·
O=C(c1ccc(=O)oc1)N1CCCc2ccccc21	-57.2	?	–	?	?	–
CC(=O)c1c(CC(=O)O)[nH]n(-c2nc3ccccc3s2)c1=O	·	?	?	?	–	·
CN1CCN(c2cccc(Nc3nn4c(=O)c5ccc(C(F)(F)F)cc5nc4s3)c2)CC1	·	·	·	–	·	·
N#Cc1c(-c2ccc(Cl)cc2)no[n+]1[O-]	·	·	·	–	·	·
COc1cc(/C=C/C(=O)O[C@H]2CC[C@]34C[C@]35CC[C@]3(C)[C@@H]([C@H](C)CCC=C(C)C)CC[C@@]3(C)[C@@H]5CC[C@H]4C2(C)C)ccc1O	·	·	–	·	·	·
O=[N+]([O-])c1ccc2c(c1)/C(=N\O)c1ccccc1-2	–	–	–	–	–	·
CCCCN(CCCC)C(C(N)=O)c1ccc(OC)cc1 (stereo not given)	·	·	–	·	·	·
NC(=O)NC1N=C([O][Al])NC1=O (stereo not given)	·	·	–	·	·	·
COc1ccc(Cl)cc1S(=O)(=O)NCCCn1ccnc1	–	–	–	–	–	–
Cc1nn2c(=O)[nH]cnc2c1Cl	-59.1	·	–	·	–	–
C[C@H](N)C(=O)N[C@@H](C)C(=O)NC1[C@H]2CN(c3nc4c(cc3F)c(=O)c(C(=O)O)cn4-c3ccc(F)cc3F)C[C@@H]12 (stereo not given in full)	·	·	–	·	·	·
O=C(Cc1cccs1)Nc1nnc(SCc2cccc3ccccc23)s1	-52.9	–	–	–	–	–
CCc1nn2c(=O)cc(N3C(C)CNCC3C)nc2s1 (stereo not given)	·	·	·	–	·	·
CC(C)CCN1C(=O)c2ccc(C(=O)Nc3ccc(O)cc3C(=O)O)cc2C1=O	–	–	–	–	–	·
COc1ccc(N2Cc3cccc(C(=O)N4CCN(C(=O)c5ccco5)CC4)c3C2=O)cc1	-84.5	?	–	?	–	–
COCCN(C(=O)COC(=O)Cc1coc2cc3c(cc12)CCC3)c1c(N)n(Cc2ccccc2)c(=O)[nH]c1=O	-50.4	?	–	–	–	–
N#CC1=C(N)NC(=S)C(C(N)=O)C1c1ccc([N+](=O)[O-])cc1 (stereo not given)	-56.4	?	–	–	–	·
CCN1CCN(Cc2ccc(NC(=O)c3cc(NC(=O)c4cc5cccc(OC)c5o4)cc(OC)c3)cc2C(F)(F)F)CC1	-61.5!	–	–	–	–	–
Cc1nn(-c2nc3ccccc3[nH]2)c(=O)c2ccccc12	-60.1	?	-81.4	–	?	?
COc1ccc2ccccc2c1C=Nn1c(-c2cc(-c3ccccc3)n[nH]2)n[nH]c1=S	·	·	–	·	·	·
O=C(CCCN1CCN(c2ccc(F)cc2)CC1)NC1c2ccccc2CSc2ccccc21 (stereo not given)	·	·	–	·	·	·
COc1cccc(/C(O)=C/c2nc3ccc(C(=O)NCCc4cccc(C)c4)cc3[nH]c2=O)c1	–	–	–	?	–	·
SMILES	PI5P4K alpha inh	Tb PFK inh	PI4K2A inh	Pin1 inhibitor	PGK inhibitor	ADP-Glo counter
CCN1CCN(Cc2ccc(NC(=O)c3ccc(C)c(NC(=O)c4csc(-c5ccncc5)n4)c3)cc2C(F)(F)F)CC1	-64.9	–	–	–	–	–
Cc1ccc(-c2c(C#N)c(N)nc3c2CCCCC3)o1	·	–	–	–	–	·
NC(=O)C1CCN(c2ncc(-c3cccc(N4CCCCC4)c3)s2)CC1	·	·	·	–	·	·
O=C(NN=C1CCCC1)c1cccc(O)c1	–	–	–	–	–	·
COc1ccccc1CNc1nc(NCc2ccc(C)cc2C)c2sccc2n1	·	·	–	·	·	–
COc1ccccc1NC(=O)Nc1nc(CC(=O)Nc2cc(F)ccc2F)cs1	-52.2	–	–	–	–	–

High-throughput results (PubChem BioAssay)
